Bioassay records as filed in PubChem BioAssay.
This excerpt belongs to a sample that is enriched for hits.
BCR signal inh: blocks chronic active B-cell receptor signaling | Potency, µM (top dose mostly 46.1 µM), most hits filed as inhibitors | ABC-DLBCL IkBa-CBG/CBR reporter, luminescence ratio, 4 h | hit rate 0.05% among 340,000; active means well fitted inhibition curve with a large enough effect in the signal ratio, with a control signal flat, not every such curve was filed as active; inconclusive means small, poorly fitted or top-dose-only effect, or effect the other way, or a change in a side signal; the % refers to the signal ratio
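Cell line TMD8 (human ABC DLBCL), stably expressing tet-inducible CBG68-IkBa fusion and CBR; IMDM/0.5% FBS; cpd up to 46 uM; dox induction, 4 h, 37C/5% CO2; dual luminescence; green/red ratio; MG132 control.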
CXXC DNA block: inhibitors of human MLL CXXC domain-DNA interaction | Q03164 | MLL-CXXC / FITC-HOXA9 DNA fluorescence polarization | Potency, µM (series often up to 115 µM), usual class: inhibitors | hit rate 0.037% among 290,000 | AID 2662; active means well fitted inhibition curve with a large enough effect in the polarisation, with a control signal flat, not every such curve was filed as active; inconclusive means small, poorly fitted or top-dose-only effect, or effect the other way, or a change in a side signal; inactive means no such curve, though single readings can be large or run the other way; the % refers to the polarisation
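Purified MLL-CXXC (added from a 7 uM solution) was preincubated 5 min at ambient with pinned compounds in 50 mM Tris-HCl pH 7.5, 50 mM NaCl, 1 mM DTT, 0.05% BSA. Fluorescein-labeled HOX-A9 DNA (50 nM solution) followed, 30 min, then polarization read.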
Menin MLL FP FL: menin-MLL binding inhibition, fluorescein peptide | 290,000 tested, under 10 active | FP activity change, % at 61.4 µM | Fluorescence polarization, fluorescein-MLL peptide displacement from menin; active means well fitted curve in the direction sought with a large enough effect in the polarisation, not every such curve was filed as active; inconclusive means small, poorly fitted or top-dose-only effect, or effect the other way, or a change in a side signal; inactive means no such curve, though single readings can be large or run the other way; the % refers to the polarisation
B2AR arrestin: recruits beta-arrestin to the human beta2-adrenergic receptor; beta-arrestin recruitment to beta2AR, cell-based reporter; Potency, µM (series often up to 46.1 µM), usual class: activators; hit rate 0.02% among 330,000; further: nearly all actives have a fitted effect of over 65% in size
Menin MLL FP TR: menin-MLL binding inhibition, Texas Red mutant peptide; O00255; Potency, µM (series often up to 61.6 µM), actives largely listed as inhibitors; Menin + Texas Red MLL mutant peptide, fluorescence polarization; hit rate 0.23% among 270,000; active means well fitted inhibition curve with a large enough effect in the polarisation, with a control signal flat, not every such curve was filed as active; inconclusive means small, poorly fitted or top-dose-only effect, or effect the other way, or a change in a side signal; inactive means no such curve, though single readings can be large or run the other way; the % refers to the polarisation
Target sequence (O00255 whole entry, looked up): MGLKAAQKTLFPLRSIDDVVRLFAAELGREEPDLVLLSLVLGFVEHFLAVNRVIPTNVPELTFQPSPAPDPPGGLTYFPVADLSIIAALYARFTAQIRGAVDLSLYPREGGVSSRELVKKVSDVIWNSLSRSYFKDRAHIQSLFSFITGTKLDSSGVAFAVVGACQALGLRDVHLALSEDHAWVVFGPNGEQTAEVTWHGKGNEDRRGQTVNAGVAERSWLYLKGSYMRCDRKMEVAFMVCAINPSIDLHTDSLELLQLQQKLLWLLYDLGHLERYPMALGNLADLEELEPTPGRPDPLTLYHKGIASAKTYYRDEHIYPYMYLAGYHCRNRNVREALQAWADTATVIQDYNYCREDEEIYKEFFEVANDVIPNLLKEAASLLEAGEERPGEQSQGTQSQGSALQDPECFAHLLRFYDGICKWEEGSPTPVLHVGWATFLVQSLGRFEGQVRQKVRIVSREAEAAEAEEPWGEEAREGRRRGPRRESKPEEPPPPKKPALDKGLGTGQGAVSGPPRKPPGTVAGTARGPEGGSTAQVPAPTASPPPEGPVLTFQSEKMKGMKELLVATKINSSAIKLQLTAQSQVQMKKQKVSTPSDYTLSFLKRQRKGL
PTAP TSG101 blk: blocks PTAP/TSG101 interaction to inhibit HIV-1 budding; Q99816; Fluorescence polarization, FITC-PTAP peptide / Tsg101 binding; Potency, µM (doses to about 115 µM), usual class: inhibitors; 340,000 tested, under 10 active; active means well fitted inhibition curve with a large enough effect in the main read-out, with a control signal flat, not every such curve was filed as active; inconclusive means small, poorly fitted or top-dose-only effect, or effect the other way, or a change in a side signal; inactive means no such curve, though single readings can be large or run the other way
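Fluorescence anisotropy tracks displacement of a FITC-tagged PTAP peptide (50 nM) from the Tsg101 binding domain (10 uM), following a 20 min room-temperature incubation at pH 7.5.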
MLL CXXC FP-Fl: disrupts human MLL CXXC domain binding to DNA; hit rate 70% among 200; shares compounds with CXXC DNA block; Potency, µM (titrated, usually from 345 µM), hits mostly inhibitors; AID 624160; MLL CXXC-DNA binding, fluorescein FP; further: nearly all actives have a fitted effect of over 80% in size
MLL CXXC TxRed: MLL CXXC-DNA interaction inhibition, Texas Red FP. MLL CXXC-DNA binding, Texas Red fluorescence polarization. Potency, µM (titrated, usually from 345 µM), usual class: inhibitors. shares compounds with CXXC DNA block. hit rate 40% among 200; further: nearly all actives have a fitted effect of over 75% in size
MLL CXXC TRF: inhibitors of human MLL CXXC domain-DNA interaction, HTRF format; shares compounds with CXXC DNA block; AID 624162; MLL CXXC-DNA binding, HTRF, biochemical; Potency, µM (series often up to 172 µM), most hits filed as inhibitors; hit rate 30% among 210; further: nearly all actives have a fitted effect of over 80% in size
Each line names hits and unclear results; the compound was inactive in the other large screens (follow-up assays come after a bar, where shown). Unless noted, the call rests on the fitted dose curve; in most records, active means well fitted curve in the direction sought with a large enough effect; inconclusive means small, poorly fitted or top-dose-only effect, or another doubt; inactive means no such curve, though single readings can be large; an effect the other way counts as inactive or inconclusive.

O=C(O)CCn1cc(C=C2C(=O)NC(=S)NC2=O)c(-c2ccccc2)n1	CXXC DNA block 32µM | MLL CXXC FP-Fl 4µM | MLL CXXC TxRed 89µM | MLL CXXC TRF 6.1µM
COP(=O)(OC)c1nc(-c2cccc3ccccc23)oc1N1CCCCC1	Menin MLL FP TR inconclusive
O=C1NC(=O)N(c2ccc3c(c2)OCO3)C(=O)/C1=C\c1ccc(-c2ccccc2C(=O)O)o1	CXXC DNA block 14µM (no result: Menin MLL FP TR) | MLL CXXC FP-Fl 14µM | MLL CXXC TxRed 45µM | MLL CXXC TRF 19µM
CCn1nc(-c2cccs2)nc2c(=O)n(C)c(=O)nc1-2	BCR signal inh inconclusive, CXXC DNA block inconclusive, Menin MLL FP TR inconclusive | MLL CXXC FP-Fl inconclusive | MLL CXXC TxRed inconclusive | MLL CXXC TRF inactive
N[C@@H](Cc1ccc(O)cc1)C(=O)O	none (no result: BCR signal inh, B2AR arrestin, PTAP TSG101 blk)
COc1ccc(C[C@H]2c3cc(OC)c(OC)cc3CCN2C)cc1OC	none (no result: BCR signal inh, CXXC DNA block, B2AR arrestin, PTAP TSG101 blk)
CN1C(=O)C(=Cc2ccc(N3CCCCC3)o2)C(=O)N(C)C1=S	Menin MLL FP FL inconclusive, Menin MLL FP TR 25µM
Cc1cc(OCC(=O)N[C@@H](Cc2ccccc2)C(=O)O)c2c3c(c(=O)oc2c1)CCCC3	BCR signal inh inconclusive
O=Cc1c(C(=O)O)n(Cc2ccc(F)cc2Cl)c2ccccc12	none
CCn1c(C)c(C(=O)NCCc2ccccc2)c2cc(OC)ccc21	none
CN1C(=O)C(=Cc2ccccc2OCc2ccc(C(=O)O)cc2)C(=O)N(C)C1=O	CXXC DNA block 20µM | MLL CXXC FP-Fl inconclusive | MLL CXXC TxRed 142µM | MLL CXXC TRF 61µM
COc1cccc(Oc2coc3cc(OC(=O)N(C)C)ccc3c2=O)c1	CXXC DNA block inconclusive
CC(=O)c1ccc2c(c1)C1C(Cl)C(Sc3ccccc3[N+](=O)[O-])CC1C(C(=O)O)N2 (centres undefined)	CXXC DNA block inconclusive, Menin MLL FP TR inconclusive
CCCC[C@H]1C(=O)O[C@H](C)[C@H](NC(=O)c2cccc(NC=O)c2OC)C(=O)O[C@@H](C)[C@@H]1OC(=O)CC(C)C	none (no result: BCR signal inh, CXXC DNA block, B2AR arrestin, PTAP TSG101 blk)
NCCc1cc(O)c(O)cc1O	Menin MLL FP FL inconclusive, Menin MLL FP TR 40µM (no result: BCR signal inh, B2AR arrestin)
O=C(O)c1cccc2c1NC(C(=O)O)C1CC(Sc3ccccc3[N+](=O)[O-])C(Cl)C21 (centres undefined)	BCR signal inh inconclusive, Menin MLL FP TR 22µM
CCCCn1c(N)c(C(=O)OCCOC)c2nc3ccccc3nc21	none (no result: Menin MLL FP TR)
CSC[C@H](NC(=O)COc1cc2c(c3oc(=O)c(C)c(C)c13)CCC(C)(C)O2)C(=O)O	CXXC DNA block inconclusive | MLL CXXC FP-Fl inconclusive | MLL CXXC TxRed inconclusive | MLL CXXC TRF inactive
CN1C[C@@H](CO)C=C2c3cccc4[nH]cc(c34)CC21 (some centres undefined)	Menin MLL FP FL inconclusive (no result: BCR signal inh, CXXC DNA block, B2AR arrestin, PTAP TSG101 blk)
CCCCOCCCn1c(N)c(C(=O)OCCOC)c2nc3ccccc3nc21	BCR signal inh inconclusive, Menin MLL FP TR 28µM
OC12ONC(c3ccccn3)C1N1CCC2CC1 (centres undefined)	BCR signal inh inconclusive, B2AR arrestin 18µM
CCOP(=O)(OCC)c1nc(-c2ccccc2)oc1N1CCCCC1	BCR signal inh inconclusive, Menin MLL FP TR 32µM
O=C(NC(=O)c1c(F)cccc1F)Nc1ccc(Cl)c(Oc2ncc(C(F)(F)F)cc2Cl)c1	none (no result: BCR signal inh, B2AR arrestin, PTAP TSG101 blk)
N=C1c2ccccc2CN1c1ncccn1	none
O=C(c1ccccc1)c1cn(CC(=O)N2CCOCC2)c2ccccc12	none
Cc1cc(/C=C2\C(=O)NC(=O)N(c3cccc(F)c3)C2=O)c(C)n1-c1cc(C(=O)O)cc(C(=O)O)c1	BCR signal inh inconclusive, CXXC DNA block 16µM | MLL CXXC FP-Fl 89µM | MLL CXXC TxRed inconclusive | MLL CXXC TRF 122µM
COc1cc(C(O)CNC(C)C)cc(F)c1OC (centres undefined)	none (no result: BCR signal inh, CXXC DNA block, Menin MLL FP FL, B2AR arrestin, Menin MLL FP TR)
O=C(O)Cn1cc(/C=C2\C(=O)NC(=O)N(c3ccc(F)cc3)C2=O)c2ccccc21	CXXC DNA block inconclusive, Menin MLL FP FL inconclusive (no result: PTAP TSG101 blk) | MLL CXXC FP-Fl inconclusive | MLL CXXC TxRed 89µM | MLL CXXC TRF inconclusive
O=[N+]([O-])c1cc(Cl)c2cccnc2c1O	BCR signal inh 11µM, Menin MLL FP TR inconclusive, PTAP TSG101 blk inconclusive
O=C(NC(Oc1ccccc1)C(Cl)(Cl)Cl)c1ccccc1 (centres undefined)	Menin MLL FP TR inconclusive
O=C(O)CCn1cc(C=C2C(=O)NC(=S)NC2=O)c(-c2cc3ccccc3oc2=O)n1	Menin MLL FP FL inconclusive
COC(=O)Cn1cc(/C=C2\C(=O)NC(=O)N(c3ccc(OC)cc3)C2=O)c2ccccc21	CXXC DNA block inconclusive, Menin MLL FP FL inconclusive, PTAP TSG101 blk inconclusive
C[C@@H]1CC[C@H]2[C@@H](C)C(=O)O[C@@H]3OC4(C)CC[C@@H]1C32OO4 (some centres undefined)	none (no result: BCR signal inh, B2AR arrestin, PTAP TSG101 blk)
CC(=O)NC(Cc1ccc(N(CCCl)CCCl)cc1)C(=O)NC(CC(C)C)C(=O)O (centres undefined)	none
Clc1ccc(C2=CCC[C@H]3CC[C@@H]2N3)cn1	none (no result: BCR signal inh, CXXC DNA block, B2AR arrestin, PTAP TSG101 blk)
Cc1cc(/C=C2\C(=O)NC(=O)N(c3ccc(Br)cc3)C2=O)c(C)n1-c1cc(C(=O)O)cc(C(=O)O)c1	CXXC DNA block 7.9µM | MLL CXXC FP-Fl 18µM | MLL CXXC TxRed 40µM | MLL CXXC TRF 39µM
NC(Cc1cc(O)c(O)cc1O)C(=O)O (centres undefined)	CXXC DNA block inconclusive, Menin MLL FP FL inconclusive, Menin MLL FP TR inconclusive (no result: PTAP TSG101 blk) | MLL CXXC FP-Fl 18µM | MLL CXXC TxRed inconclusive | MLL CXXC TRF 31µM
NC(N)=Nc1ccc2[nH]c3c(c2c1)C[C@@]1(O)[C@H]2Cc4ccc(O)c5c4[C@@]1(CCN2CC1CC1)[C@H]3O5	BCR signal inh 23µM
O=C1NC(=O)N(c2ccc3c(c2)OCO3)C(=O)/C1=C/c1ccc(N2CCCCC2)o1	CXXC DNA block inconclusive, Menin MLL FP FL inconclusive, PTAP TSG101 blk inconclusive
O=C(Nc1ccc(F)cc1F)c1cccnc1Oc1cccc(C(F)(F)F)c1	Menin MLL FP TR 32µM
COc1ccc(CCN)cc1O	Menin MLL FP TR inconclusive (no result: BCR signal inh, B2AR arrestin)
COc1cc(/C=C/[N+](=O)[O-])ccc1O	BCR signal inh 21µM
